In PubChem BioAssay (EPA / NIEHS) one finds outcome and AC50 data, which are given here for 19 molecules.

Experiment [1] addresses human Thromboxane A2 Receptor (TXA2), TBXA2R (gene 6915) (UniProt P21731). The experiment can be described thus: NVS_GPCR_hTXA2: NovaScreen (NVS) G Protein-Coupled Receptor Assay for human Thromboxane A2 Receptor (TXA2) (AID 2283282).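 Also: actives reduce bound radioligand signal relative to DMSO baseline.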 The method, boiled down: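 Human platelet-derived receptor preparation incubated with test chemical and radiolabelled ligand for 1 hour, cell-free. Bound label was separated by filtration and counted; displacement relative to DMSO controls gave activity, screened at 25 uM, then titrated.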

Experiment [2] has as its target Muscarinic acetylcholine receptor M2 (Homo sapiens) (UniProt P08172). The experiment can be described thus: NVS_GPCR_hM2: NovaScreen (NVS) G Protein-Coupled Receptor Assay for human Muscarinic, M2 Receptor (AID 2283273). The gist of the method:
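Filter-based radiodetection read bound radioligand 1 h after dosing CHO-derived membrane protein. Single-concentration duplicates (25 uM) first, then concentration-response for actives; signal loss versus DMSO scored.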

Experiment [3] concerns the target D(1A) dopamine receptor (Homo sapiens) (UniProt P21728). The experiment can be described thus: NVS_GPCR_hDRD1: NovaScreen (NVS) G Protein-Coupled Receptor Assay for human Dopamine Receptor D1 (DRD1) (AID 2283269). The gist of the method:
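Extracted HEK293 DRD1 is incubated 1 h with compound and a tritiated or iodinated radioligand, then filtered and counted. Screening runs 25 uM in duplicate with on-plate positive and negative controls.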

For experiment [4], the target named is human Muscarinic, M4 Receptor, CHRM4 (gene 1132) (UniProt P08173). The experiment can be described thus: NVS_GPCR_hM4: NovaScreen (NVS) G Protein-Coupled Receptor Assay for human Muscarinic, M4 Receptor (AID 2283274). The gist of the method: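 Filter-based scintillation counting of radioligand bound to CHO-expressed human M4 preparations after 1 h; loss of signal fitted versus DMSO. Initial duplicate testing at 25 uM, concentration-response follow-up for actives.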
Sequence of human Muscarinic, M4 Receptor, CHRM4 (gene 1132) (P08173 whole entry, looked up): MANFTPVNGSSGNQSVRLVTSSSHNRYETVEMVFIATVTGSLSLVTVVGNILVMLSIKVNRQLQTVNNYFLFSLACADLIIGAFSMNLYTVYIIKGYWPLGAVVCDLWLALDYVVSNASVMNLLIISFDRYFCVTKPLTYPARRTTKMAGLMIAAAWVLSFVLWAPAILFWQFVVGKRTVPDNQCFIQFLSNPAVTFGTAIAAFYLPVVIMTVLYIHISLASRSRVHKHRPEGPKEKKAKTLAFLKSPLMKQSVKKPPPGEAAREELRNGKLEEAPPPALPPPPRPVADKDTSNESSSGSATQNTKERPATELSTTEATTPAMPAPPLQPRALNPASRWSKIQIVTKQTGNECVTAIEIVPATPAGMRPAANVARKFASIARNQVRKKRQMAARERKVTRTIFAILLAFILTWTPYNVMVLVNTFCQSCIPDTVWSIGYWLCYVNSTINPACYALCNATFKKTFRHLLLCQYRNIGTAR

In experiment [5] the target is Muscarinic acetylcholine receptor M5 (Homo sapiens) (UniProt P08912). The experiment can be described thus: NVS_GPCR_hM5: NovaScreen (NVS) G Protein-Coupled Receptor Assay for human Muscarinic, M5 Receptor (AID 2283275). The gist of the method:
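Chemicals passing a primary duplicate screen at 25 uM were run as singleton concentration series, maximum 50 uM. Displacement of a specific radioligand from CHO-extracted receptor was read by filter scintillation after 1 h, relative to DMSO.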

For experiment [6], the target named is human Neurokinin, NK2 Receptor, TACR2 (gene 6865) (UniProt P21452). The experiment can be described thus: NVS_GPCR_hNK2: NovaScreen (NVS) G Protein-Coupled Receptor Assay for human Neurokinin, NK2 Receptor (AID 2283278).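 Also: actives reduce bound radioligand signal relative to DMSO baseline.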 The gist of the method: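 Test chemicals displace a radioligand from receptor prepared from CHO cells in a cell-free format, read after 4 hours by scintillation counting on filters. Screening starts at 25 uM in duplicate, and active chemicals then go to concentration series.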
Sequence of human Neurokinin, NK2 Receptor, TACR2 (gene 6865) (P21452 whole entry, looked up): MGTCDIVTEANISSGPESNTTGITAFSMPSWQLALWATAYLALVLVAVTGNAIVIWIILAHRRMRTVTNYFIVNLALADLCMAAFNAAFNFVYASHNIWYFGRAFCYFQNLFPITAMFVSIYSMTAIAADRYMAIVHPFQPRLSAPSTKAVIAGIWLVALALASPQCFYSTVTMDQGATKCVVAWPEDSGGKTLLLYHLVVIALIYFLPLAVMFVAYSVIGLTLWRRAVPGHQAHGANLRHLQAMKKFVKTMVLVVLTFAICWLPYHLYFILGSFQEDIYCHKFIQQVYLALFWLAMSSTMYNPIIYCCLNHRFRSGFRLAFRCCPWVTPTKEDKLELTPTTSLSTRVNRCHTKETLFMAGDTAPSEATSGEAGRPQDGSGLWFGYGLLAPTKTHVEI

For experiment [7], the target named is human Opioid Receptor Delta 1 (Opiate D1), OPRD1 (gene 4985) (UniProt P41143). In words: NVS_GPCR_hOpiate_D1: NovaScreen (NVS) G Protein-Coupled Receptor Assay for human Opioid Receptor Delta 1 (Opiate D1) (AID 2283280). The method, boiled down: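 Membrane preparations from CHO cells bearing the human receptor were incubated 1 h with test chemical, and bound radioligand was counted after filtration. Actives from 25 uM duplicate screening were retested in concentration-response.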
Sequence of human Opioid Receptor Delta 1 (Opiate D1), OPRD1 (gene 4985) (P41143 whole entry, looked up): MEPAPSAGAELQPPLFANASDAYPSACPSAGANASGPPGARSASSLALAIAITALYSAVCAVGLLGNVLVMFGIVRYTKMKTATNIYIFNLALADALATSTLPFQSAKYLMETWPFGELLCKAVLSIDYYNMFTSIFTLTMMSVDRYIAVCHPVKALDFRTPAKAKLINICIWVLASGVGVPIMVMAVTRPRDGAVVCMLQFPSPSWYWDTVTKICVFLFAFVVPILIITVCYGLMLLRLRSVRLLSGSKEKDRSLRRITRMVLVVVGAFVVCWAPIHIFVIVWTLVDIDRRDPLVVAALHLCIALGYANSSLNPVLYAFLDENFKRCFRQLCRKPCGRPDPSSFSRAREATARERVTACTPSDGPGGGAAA

For experiment [8], the system named is 5-hydroxytryptamine receptor 2C (pig). In words: NVS_GPCR_p5HT2C: NovaScreen (NVS) G Protein-Coupled Receptor Assay for pig Serotonin, 5-Hydroxytryptamine Receptor 2C (5HT2C) (AID 2283288). The method, boiled down: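 Radioligand displacement on membranes from pig choroid plexus, detected by filter scintillation counting after 1 h. Tested first at a single 25 uM in duplicate, then in concentration-response for actives; DMSO served as baseline.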

Experiment [9] has as its target human Opioid Receptor Mu (Opiate Mu), OPRM1 (gene 4988) (UniProt P35372). In words: NVS_GPCR_hOpiate_mu: NovaScreen (NVS) G Protein-Coupled Receptor Assay for human Opioid Receptor Mu (Opiate Mu) (AID 2283290).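 Also: hits lower bound tracer signal versus DMSO meaning displacement of the ligand.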 The gist of the method: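 Here, radioligand binding to CHO-extracted receptor was measured after 2.5 h using filter-based scintillation detection. Initial single-concentration screening used 25 uM in duplicate with plate controls; confirmed actives went to concentration-response testing.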

The target of experiment [10] is human Neurotensin Receptor (NTS), NTSR1 (gene 4923) (UniProt P30989). In words: NVS_GPCR_hNTS: NovaScreen (NVS) G Protein-Coupled Receptor Assay for human Neurotensin Receptor (NTS) (AID 2283279). The method, boiled down: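 Compounds competed with a radiolabelled ligand for binding to CHO-derived human neurotensin receptor; bound signal counted after filtration, 1 h. Screened first at a single concentration of 25 uM in duplicate, then concentration series to 50 uM maximum for actives.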

The target in experiment [11] is human Vasopressin 1A Receptor (V1A), AVPR1A (gene 552) (UniProt P37288). The experiment can be described thus: NVS_GPCR_hV1A: NovaScreen (NVS) G Protein-Coupled Receptor Assay for human Vasopressin 1A Receptor (V1A) (AID 2283284). The method, boiled down: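 Single-concentration duplicate screen at 25 uM, with concentration-response follow-up (top 50 uM) for actives. The assay measured displacement of a radioligand from human platelet-derived receptor after 1.5 h, detected by filtration and scintillation counting.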
Sequence of human Vasopressin 1A Receptor (V1A), AVPR1A (gene 552) (P37288 whole entry, looked up): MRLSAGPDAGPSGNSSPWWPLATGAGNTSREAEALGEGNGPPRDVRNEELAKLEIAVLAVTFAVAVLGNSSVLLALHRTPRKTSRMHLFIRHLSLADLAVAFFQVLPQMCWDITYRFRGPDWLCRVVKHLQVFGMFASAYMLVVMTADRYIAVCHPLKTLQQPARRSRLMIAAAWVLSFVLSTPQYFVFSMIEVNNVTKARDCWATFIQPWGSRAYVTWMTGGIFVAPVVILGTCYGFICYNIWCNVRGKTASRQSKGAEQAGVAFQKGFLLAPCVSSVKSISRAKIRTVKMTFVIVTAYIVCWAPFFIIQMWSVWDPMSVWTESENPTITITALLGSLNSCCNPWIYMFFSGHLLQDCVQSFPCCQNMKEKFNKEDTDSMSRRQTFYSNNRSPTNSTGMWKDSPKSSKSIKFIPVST

Experiment [12] has as its target mouse Cholecystokinin, CCK1 Receptor (CCKA), Cckar (gene 12425) (UniProt O08786). The experiment can be described thus: NVS_GPCR_mCCKAPeripheral: NovaScreen (NVS) G Protein-Coupled Receptor Assay for mouse Cholecystokinin, CCK1 Receptor (CCKA) (AID 2283285). The method, boiled down:
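Chemicals were first screened in duplicate at 25 uM, with those meeting threshold (e.g., 30% inhibition) retested in singleton concentration series to 50 uM maximum. Binding of radioligand to mouse pancreatic membranes was read after 2 h by filtration and scintillation counting.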

The subject of experiment [13] is rabbit Platelet Activating Factor Receptor (PAF), gene 100354046. The experiment can be described thus: NVS_GPCR_rabPAF: NovaScreen (NVS) G Protein-Coupled Receptor Assay for rabbit Platelet Activating Factor Receptor (PAF) (AID 2283287). The method, boiled down: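 Rabbit platelet membrane preparation; radioligand displacement read by filter-based scintillation counting 1 h after dosing, loss of signal versus DMSO. Primary screen in duplicate at 25 uM, actives followed up in concentration series.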

The target of experiment [14] is rat Adrenergic, Alpha 1, Non-selective Receptor (Adra1), Adra1a (gene 29412) (UniProt P43140). In words: NVS_GPCR_rAdra1_NonSelective: NovaScreen (NVS) G Protein-Coupled Receptor Assay for rat Adrenergic, Alpha 1, Non-selective Receptor (Adra1) (AID 2283289). The gist of the method: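 Chemicals first screened in duplicate at 25 uM, then actives tested in concentration series up to 50 uM. Binding measured as displacement of radioligand from rat forebrain membrane receptors, 1 h, filtration with scintillation readout; DMSO baseline.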

For experiment [15], the target named is rat Serotonin, 5-Hydroxytryptamine Receptor 1 (5HT1), Non-Selective Binding, Htr1a (gene 24473) (UniProt P19327). In words: NVS_GPCR_r5HT1_NonSelective: NovaScreen (NVS) G Protein-Coupled Receptor Assay for rat Serotonin, 5-Hydroxytryptamine Receptor 1 (5HT1), Non-Selective Binding (AID 2283286). The method, boiled down:
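Binding of a radioligand to rat cortex membranes is read by filtration and scintillation counting after 1 h. Compounds were screened at 25 uM in duplicate. Actives were then titrated to a top of 50 uM. DMSO is the baseline.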

Experiment [16] addresses human Purinergic Receptor P2Y, P2RY1 (gene 5028) (UniProt P47900). In words: NVS_GPCR_hPY2: NovaScreen (NVS) G Protein-Coupled Receptor Assay for human Purinergic Receptor P2Y (AID 2283281). The method, boiled down:
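Filtration scintillation readout of radioligand displacement on U937 extract, measured 1 h post-dosing. Single 25 uM duplicate screen, then singleton concentration series to 50 uM for chemicals passing threshold; DMSO as baseline.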

The target in experiment [17] is human Histamine 1 Receptor (H1), HRH1 (gene 3269) (UniProt P35367). The experiment can be described thus: NVS_GPCR_hH1: NovaScreen (NVS) G Protein-Coupled Receptor Assay for human Histamine 1 Receptor (H1) (AID 2283268). The gist of the method:
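Filter-based scintillation detection of radioligand binding to human H1, 1 h incubation; chemicals screened in duplicate at 25 uM, then concentration-response; signal loss relative to DMSO taken as activity.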

Inconclusive results are not listed. Activity calls are given as the source filed them. The calls were made as follows: active = hit-call score of the fitted dose curve at least 0.9, where 1 is the maximum; inconclusive = response in the unintended direction; inactive = score below 0.9.

Sequence of human Opioid Receptor Mu (Opiate Mu), OPRM1 (gene 4988) (P35372 whole entry, looked up): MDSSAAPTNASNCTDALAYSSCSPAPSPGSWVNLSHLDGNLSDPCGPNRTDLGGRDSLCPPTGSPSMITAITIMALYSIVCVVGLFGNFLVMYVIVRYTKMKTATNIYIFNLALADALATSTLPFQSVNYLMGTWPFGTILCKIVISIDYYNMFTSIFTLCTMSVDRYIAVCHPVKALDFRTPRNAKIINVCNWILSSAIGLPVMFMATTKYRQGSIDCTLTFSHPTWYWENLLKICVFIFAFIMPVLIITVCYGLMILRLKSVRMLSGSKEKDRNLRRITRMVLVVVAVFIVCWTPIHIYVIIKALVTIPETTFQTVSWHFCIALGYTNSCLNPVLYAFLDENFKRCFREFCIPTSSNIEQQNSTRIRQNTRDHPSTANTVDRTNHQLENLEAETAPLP
Sequence of D(1A) dopamine receptor (Homo sapiens) (P21728 whole entry, looked up): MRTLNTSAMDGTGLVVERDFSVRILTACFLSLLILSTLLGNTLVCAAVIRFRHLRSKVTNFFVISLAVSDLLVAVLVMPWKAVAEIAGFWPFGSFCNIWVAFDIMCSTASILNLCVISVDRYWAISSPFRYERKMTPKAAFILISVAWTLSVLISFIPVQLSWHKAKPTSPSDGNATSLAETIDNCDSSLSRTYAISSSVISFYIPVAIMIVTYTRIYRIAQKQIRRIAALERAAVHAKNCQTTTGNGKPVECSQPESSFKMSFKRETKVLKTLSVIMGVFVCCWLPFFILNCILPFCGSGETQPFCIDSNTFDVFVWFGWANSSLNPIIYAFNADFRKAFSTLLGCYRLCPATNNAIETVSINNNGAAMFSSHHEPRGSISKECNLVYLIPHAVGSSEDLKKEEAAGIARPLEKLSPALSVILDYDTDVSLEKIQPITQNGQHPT
Sequence of human Thromboxane A2 Receptor (TXA2), TBXA2R (gene 6915) (P21731 whole entry, looked up): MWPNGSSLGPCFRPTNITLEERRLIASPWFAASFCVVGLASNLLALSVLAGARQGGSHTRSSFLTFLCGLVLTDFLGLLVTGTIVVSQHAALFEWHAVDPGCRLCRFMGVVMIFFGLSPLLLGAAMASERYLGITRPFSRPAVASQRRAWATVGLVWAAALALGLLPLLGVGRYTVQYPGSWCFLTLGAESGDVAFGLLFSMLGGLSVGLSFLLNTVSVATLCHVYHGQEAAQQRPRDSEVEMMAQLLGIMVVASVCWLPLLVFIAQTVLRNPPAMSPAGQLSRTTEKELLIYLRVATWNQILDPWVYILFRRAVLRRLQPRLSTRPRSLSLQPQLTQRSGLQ
Sequence of human Purinergic Receptor P2Y, P2RY1 (gene 5028) (P47900 whole entry, looked up): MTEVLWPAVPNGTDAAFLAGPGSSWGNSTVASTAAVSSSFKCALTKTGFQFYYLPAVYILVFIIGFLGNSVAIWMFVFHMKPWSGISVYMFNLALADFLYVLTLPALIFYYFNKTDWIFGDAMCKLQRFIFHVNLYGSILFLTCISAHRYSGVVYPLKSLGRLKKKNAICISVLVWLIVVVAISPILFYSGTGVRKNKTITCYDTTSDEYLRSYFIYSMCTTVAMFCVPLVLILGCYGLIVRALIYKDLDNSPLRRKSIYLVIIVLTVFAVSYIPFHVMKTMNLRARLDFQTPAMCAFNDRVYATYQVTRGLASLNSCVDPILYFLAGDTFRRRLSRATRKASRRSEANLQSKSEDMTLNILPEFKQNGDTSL
Sequence of Muscarinic acetylcholine receptor M5 (Homo sapiens) (P08912 whole entry, looked up): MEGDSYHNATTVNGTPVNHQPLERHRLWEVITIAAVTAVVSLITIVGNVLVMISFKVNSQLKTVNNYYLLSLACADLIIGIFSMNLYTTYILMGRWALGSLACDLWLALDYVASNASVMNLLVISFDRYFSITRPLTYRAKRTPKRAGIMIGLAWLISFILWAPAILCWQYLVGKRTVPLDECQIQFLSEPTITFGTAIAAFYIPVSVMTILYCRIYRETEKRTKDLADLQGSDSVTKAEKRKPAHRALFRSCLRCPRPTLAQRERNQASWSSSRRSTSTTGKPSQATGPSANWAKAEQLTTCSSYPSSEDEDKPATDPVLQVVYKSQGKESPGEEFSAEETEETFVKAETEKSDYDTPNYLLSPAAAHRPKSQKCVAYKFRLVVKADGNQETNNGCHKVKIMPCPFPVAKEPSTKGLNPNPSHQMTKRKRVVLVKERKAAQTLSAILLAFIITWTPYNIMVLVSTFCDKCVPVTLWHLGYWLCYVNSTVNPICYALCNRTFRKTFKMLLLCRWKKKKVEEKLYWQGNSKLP
Sequence of Muscarinic acetylcholine receptor M2 (Homo sapiens) (P08172 whole entry, looked up): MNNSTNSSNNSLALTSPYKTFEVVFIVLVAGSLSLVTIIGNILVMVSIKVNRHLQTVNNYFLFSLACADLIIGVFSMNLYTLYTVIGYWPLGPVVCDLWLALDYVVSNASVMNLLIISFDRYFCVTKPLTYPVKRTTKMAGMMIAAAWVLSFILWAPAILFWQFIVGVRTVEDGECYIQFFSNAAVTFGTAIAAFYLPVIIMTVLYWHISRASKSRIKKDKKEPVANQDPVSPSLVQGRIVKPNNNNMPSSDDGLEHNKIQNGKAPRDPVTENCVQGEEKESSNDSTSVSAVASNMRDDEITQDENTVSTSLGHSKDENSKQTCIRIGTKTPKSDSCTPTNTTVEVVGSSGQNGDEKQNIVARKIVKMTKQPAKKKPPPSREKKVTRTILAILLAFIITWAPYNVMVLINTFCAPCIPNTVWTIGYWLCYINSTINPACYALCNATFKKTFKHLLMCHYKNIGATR
Sequence of mouse Cholecystokinin, CCK1 Receptor (CCKA), Cckar (gene 12425) (O08786 whole entry, looked up): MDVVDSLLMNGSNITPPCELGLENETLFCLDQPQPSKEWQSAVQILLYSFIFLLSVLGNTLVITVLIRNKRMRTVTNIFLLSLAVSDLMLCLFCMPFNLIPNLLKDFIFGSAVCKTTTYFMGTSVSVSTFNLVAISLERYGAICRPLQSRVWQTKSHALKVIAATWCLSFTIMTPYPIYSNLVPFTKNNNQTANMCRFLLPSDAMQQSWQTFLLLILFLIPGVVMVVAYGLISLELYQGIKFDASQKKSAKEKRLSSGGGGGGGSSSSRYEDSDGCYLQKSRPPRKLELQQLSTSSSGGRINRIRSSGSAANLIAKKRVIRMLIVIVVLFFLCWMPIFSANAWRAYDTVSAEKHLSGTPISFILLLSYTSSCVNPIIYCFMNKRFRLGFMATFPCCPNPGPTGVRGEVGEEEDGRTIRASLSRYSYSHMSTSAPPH

With `CCC(=O)O`, the result in [1] was inactive.

`OCC(CO)(CBr)CBr`: in experiment [1], the molecule was called inactive.

On to `CC[N+](CC)(CC)Cc1ccccc1`, for which the AC50 (commonly the midpoint of the concentration-response curve, whichever way the signal moves) in experiment [2] is 21.5 µM (active).

In the case of `CN(Cc1cnc2nc(N)nc(N)c2n1)c1ccc(C(=O)N[C@@H](CCC(=O)O)C(=O)O)cc1`, the AC50 in experiment [3] was 25 µM (active); in experiment [6] it was 2.6 µM (active); in experiment [7] it was 25 µM (active). For the same molecule, the result in experiment [4], in experiment [5], in experiment [8] and in [9] was inactive.

As for `C/C=C/C(=O)C1=C(C)CCCC1(C)C`, the molecule was classed as inactive in [3].

For the molecule `CCCCc1oc2ccccc2c1C(=O)c1cc(I)c(OCCN(CC)CC)c(I)c1`, the AC50 in [4] was 4.41 µM (active); in experiment [5], 4.86 µM (active); in experiment [6], 11.4 µM (active); in experiment [10] it was 7.41 µM (active); in experiment [12], 21.6 µM (active); in experiment [13], 22.5 µM (active). Also, the AC50 in [14] was 24.5 µM (active). In addition, in [11], the outcome was inactive.

Take `CC(O)COc1ccccc1` (stereo not given): the molecule was called inactive in [1].

Regarding `CCOC(=O)CN[C@@H](C(=O)N1CC[C@H]1C(=O)NCc1ccc(/C(N)=N/O)cc1)C1CCCCC1`, the result in [3] was inactive.

For the molecule `CS(=O)(=O)c1ccc([C@@H](CC2CCCC2)C(=O)Nc2cnccn2)cc1Cl`, the molecule was called inactive in experiment [11].

In the case of `CCCCCCCC(OC)OC`, the AC50 in experiment [1] was 0.0748 µM (active).

As to `O=C(CCCN1CCC(O)(c2ccc(Cl)cc2)CC1)c1ccc(F)cc1`, the outcome in experiment [6] and in experiment [15] was inactive. Besides, the AC50 in experiment [12] is 37.3 µM (active).

As to `CCCCCCCCCCCCCCCCCC[N+](C)(C)Cc1ccccc1`, the AC50 in experiment [3] was 2.22 µM (active); in experiment [2], 0.314 µM (active); in experiment [6], 2.55 µM (active); in [9] it was 2.17 µM (active).

With `CC1=NN(c2ccccc2)C(=O)C1`, the outcome in experiment [1] was inactive.

Regarding `Clc1ccc(Nc2nnc(Cc3ccncc3)c3ccccc23)cc1`, the AC50 in experiment [3] is 16 µM (active); in experiment [6] it was 3.61 µM (active); in experiment [1] it was 0.417 µM (active).

As to `C=Cc1ccc(O)c(OC)c1`, the result in experiment [1] was inactive.

For the molecule `CCCCCCCCC(C)=O`, the outcome in experiment [3] was inactive.

Consider `CCCCC=O`, for which the molecule was classed as inactive in experiment [16].

With `CCC(C)c1ccccc1O` (stereo not given), the AC50 in [8] was 11.5 µM (active).

Regarding `CCCCCCCCCCCCOS(=O)(=O)O`, the call in experiment [17], in [16] and in experiment [8] was inactive. Besides, the AC50 in experiment [3] is 37.6 µM (active); in experiment [7], 18.6 µM (active); in experiment [1], 7.92 µM (active); in [9], 25 µM (active).
